We go through 32 compounds from PubChem BioAssay (EPA / NIEHS).

Records with an inconclusive call do not appear. Some compounds were tested as several samples or in several runs, with calls that do not always agree. Active and inactive are the calls of the source. Rule for the calls: active = hit-call score of the fitted dose curve at least 0.9, where 1 is the maximum; inconclusive = response in the unintended direction; inactive = score below 0.9.

The nature of test [1]: ATG_XTT_Cytotoxicity: Cytotoxicity Assessment in the Attagene TRANS-FACTORIAL HepG2 Assay (AID 2283584). The gist of the method: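 HepG2 cells transiently transfected with GAL4-UAS multiple reporter units, dosed 24 h; cytotoxicity read by XTT as loss of signal versus DMSO baseline.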
Test [2] in a line: TOX21_p53_BLA_p3_viability: Viability Assessment in the Tox21 HCT-116 p53 Agonism Beta-lactamase Assay, Phase 3 (AID 2283593).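 Note: cells exposed to compound for 16 h before reading.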 The gist of the method:
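HCT116 cells, 4000/well, dosed 5 h after plating by pin transfer (217-fold dilution from DMSO stock) and incubated 16 h at 37C, 5% CO2. Viability read as ATP luminescence with CellTiter-Glo after 30 min at room temperature.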

Test [3] in a line: TOX21_p53_BLA_p5_viability: Viability Assessment in the Tox21 HCT-116 p53 Agonism Beta-lactamase Assay, Phase 5 (AID 2283600). The essentials: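 HCT-116 p53 beta-lactamase reporter cells, 4000/well, were exposed to compound (pin transfer, 217-fold dilution) for 16 hours at 37C. Cellular ATP was read by CellTiter-Glo luminescence after 30 min at room temperature.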
The target of test [4] is Cellular tumor antigen p53 (Homo sapiens) (UniProt P04637). Description: TOX21_p53_BLA_p4_ratio: Tox21 HCT-116 p53 Agonism Beta-lactamase Assay, Ratio, Phase 4 (AID 2283601). The essentials:
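HCT-116 p53 beta-lactamase reporter cells (4000/well) preincubated 5 h, then compound (217-fold dilution of DMSO stock) for 16 h at 37C. CCF4-AM substrate added 2 h at room temperature; 460/530 nm emission ratio fitted upward versus DMSO.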

Test [5] has the same target. Description: TOX21_p53_BLA_p3_ratio: Tox21 HCT-116 p53 Agonism Beta-lactamase Assay, Ratio, Phase 3 (AID 2283596). The essentials: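 HCT116 p53-bla cells (4000/well) given compound in DMSO (217-fold dilution) after 5 h, incubated 16 h at 37C. CCF4-AM substrate 2 h at room temperature; 460/530 nm emission ratio, gain fitted against DMSO.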
Test [6] in a line: TOX21_p53_BLA_p4_viability: Viability Assessment in the Tox21 HCT-116 p53 Agonism Beta-lactamase Assay, Phase 4 (AID 2283597).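 Note: hits lower the luminescence signal meaning cytotoxicity.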 The gist of the method: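 HCT-116 p53-bla cells, 4000/well, dosed after 5 h attachment and incubated 16 h at 37 °C, 5% CO2. Viability from CellTiter-Glo ATP luminescence after 30 min at room temperature, taken after the beta-lactamase read; loss of signal indicates cytotoxicity.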

Test [7] deals with Cellular tumor antigen p53 (Homo sapiens) (UniProt P04637). Kind of test: TOX21_p53_BLA_p5_ratio: Tox21 HCT-116 p53 Agonism Beta-lactamase Assay, Ratio, Phase 5 (AID 2283599). The essentials:
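HCT-116 p53-bla cells (4000/well) plated 5 h, dosed with compound (217-fold DMSO dilution) for 16 h at 37 C; CCF4-AM substrate 2 h at room temperature. Activity is the 460/530 nm emission ratio (405 nm excitation), fitted in gain-of-signal direction versus DMSO.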

Test [8] can be described thus: TOX21_p53_BLA_p2_viability: Viability Assessment in the Tox21 HCT-116 p53 Agonism Beta-lactamase Assay, Phase 2 (AID 2283591).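 Note: compound exposure lasted 16 h at 37 °C; actives lower the ATP signal meaning cytotoxicity.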 The gist of the method:
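HCT116 p53-bla cells, 4000/well, dosed after 5 h plating (217-fold dilution of DMSO stocks) and incubated 16 h at 37C. Viability taken as cellular ATP by CellTiter-Glo luminescence after 30 min RT; signal loss marks cytotoxicity.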

The target in test [9] is Cellular tumor antigen p53 (Homo sapiens) (UniProt P04637). Description: TOX21_p53_BLA_p2_ratio: Tox21 HCT-116 p53 Agonism Beta-lactamase Assay, Ratio, Phase 2 (AID 2283592). The gist of the method:
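HCT-116 cells with p53-responsive beta-lactamase reporter, 4000 cells/well, preincubated 5 h, then compound in DMSO (217-fold dilution) for 16 h at 37C. CCF4-AM substrate 2 h at room temperature; 460/530 nm emission ratio fitted upward versus DMSO.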

Cellular tumor antigen p53 (Homo sapiens), sequence (P04637 whole entry, looked up): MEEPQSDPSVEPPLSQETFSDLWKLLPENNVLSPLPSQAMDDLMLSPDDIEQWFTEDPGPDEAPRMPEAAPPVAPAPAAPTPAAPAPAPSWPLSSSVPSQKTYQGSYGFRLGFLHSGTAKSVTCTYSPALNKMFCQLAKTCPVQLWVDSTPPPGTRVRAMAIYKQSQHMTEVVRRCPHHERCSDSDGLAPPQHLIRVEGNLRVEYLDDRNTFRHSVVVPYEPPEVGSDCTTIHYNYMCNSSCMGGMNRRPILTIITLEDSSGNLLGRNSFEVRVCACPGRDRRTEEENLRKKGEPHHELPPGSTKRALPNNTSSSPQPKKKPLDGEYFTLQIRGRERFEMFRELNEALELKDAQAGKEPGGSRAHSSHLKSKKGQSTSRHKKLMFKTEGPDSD

Turning to `CCOc1ccc(N=Nc2ccc(C=Cc3ccc(N=Nc4ccc(OCC)cc4)cc3S(=O)(=O)O)c(S(=O)(=O)O)c2)cc1`, the compound was classed as inactive in test [1], in [2], in [3] and in test [4].

With `CC(C=O)Cc1ccc(C(C)(C)C)cc1` (stereo not given), the result in test [1], in [2], in test [5], in test [6], in [7] and in test [3] was inactive. The outcome in test [4] was inactive.

As for `CC(=O)NCCO`, the result in [1], in [5], in [6] and in test [3] was inactive.

With `CC(C)OCCO`, the outcome in [1], in [2], in [5] and in test [7] was inactive.

As to `CCCC(=O)c1ccccc1`, the compound was classed as inactive in test [8], in [9], in test [2], in [5], in [6] and in test [7]. For the same compound, in test [4], the outcome was inactive.

For orientation: AC50 means the concentration giving half of the maximal activity seen. For `CCCC[P+](CCCC)(CCCC)CCCC`, the call in test [8], in test [9], in test [2], in test [5], in test [7] and in [3] was inactive. Further, the outcome in test [4] was inactive. The AC50 in test [3] was 14.5 µM (active).

In the case of `C1=CC2C3C=CC(C3)C2C1` (stereo not given), the compound was called inactive in [8], in test [9], in [2], in test [5], in test [6] and in test [7]. The compound was classed as inactive in [3] and in test [4].

Turning to `O=C(O)c1cccnc1C(=O)O`, the outcome in [1], in test [5] and in [7] was inactive.

In the case of `CCCN(CCC)S(=O)(=O)c1ccc(C(=O)O)cc1`, the outcome in test [8], in test [9], in [2], in [5], in test [6] and in test [7] was inactive. Besides, the result in test [3] and in test [4] was inactive.

Turning to `CCCCC1CCC(O)CC1` (stereo not given), the compound was called inactive in test [1] and in test [5]. Moreover, the AC50 in test [7] was 83.6 µM (active).

Consider `CCOc1ccccc1O`, for which the outcome in test [8], in test [9], in test [7] and in test [4] was inactive.

Consider `Cc1cc(CCC(=O)OCCOCCOCCOC(=O)CCc2cc(C)c(O)c(C(C)(C)C)c2)cc(C(C)(C)C)c1O`, for which the call in [2], in test [3] and in [4] was inactive.

As to `CC(C)CCCCCCCCCCCCCCC(=O)O`, the call in test [2], in test [5], in [7] and in [4] was inactive.

As for `OCCc1ccccc1`, the outcome in [8], in [9], in test [2], in [5], in test [7] and in test [4] was inactive.

As to `c1ccc2cc(Nc3ccc(Nc4ccc5ccccc5c4)cc3)ccc2c1`, the outcome in test [9], in test [2], in test [5], in test [7] and in test [4] was inactive. Further, the AC50 in test [5] is 73.5 µM (active).

Regarding `C[N+](C)(C)CCCCCC[N+](C)(C)C`, the result in test [9], in test [6], in test [7] and in [4] was inactive.

Turning to `NCC1CCCC(CN)C1` (stereo not given), the call in [8], in test [9], in test [5], in test [7], in [3] and in [4] was inactive.

With `FC(F)(F)COCC(F)(F)F`, the result in test [9], in test [2], in test [5], in test [7], in test [3] and in test [4] was inactive.

With `COCCOCCOCCO`, the compound was classed as inactive in [8], in [9], in [2], in [5], in test [7] and in [4].

In the case of `COc1ccccc1N=Nc1c(S(=O)(=O)O)cc2cc(S(=O)(=O)O)cc(NC(C)=O)c2c1O`, the outcome in test [9], in test [2], in test [5], in test [7] and in [4] was inactive.

In the case of `C1CCCCC1`, the result in [8], in test [6], in [7] and in test [4] was inactive.

In the case of `C[C@H]1C[C@@H](O)CC(C)(C)C1`, the outcome in test [9], in test [5], in [7] and in test [4] was inactive.

Regarding `CN1CCOCC1`, the result in [8], in [9], in test [5], in test [7], in [3] and in test [4] was inactive.

Take `CC/C=C\CCOC(=O)CC`: the compound was classed as inactive in test [2], in test [5], in test [7] and in test [4].

`CC(C)CCCCCCc1ccc(OCCOCCO)cc1`: the outcome in [2], in test [5], in test [7] and in [4] was inactive.

As for `CCCCC1(COC(=O)CCC(=O)O)C(=O)N(c2ccccc2)N(c2ccccc2)C1=O`, the compound was called inactive in test [8], in test [2], in test [5], in test [6], in test [7] and in [4].

Take `CCc1ncc(C)[nH]1`: the compound was classed as inactive in test [8], in test [5], in test [7], in test [3] and in [4].

Take `CSCCC=O`: the compound was called inactive in test [8], in [9], in test [2], in test [5], in test [7] and in test [3]. For the same compound, the outcome in test [4] was inactive.

In the case of `c1ccc(Oc2ccccc2)cc1`, the result in test [9], in test [2], in test [5], in test [7] and in [4] was inactive.

As for `COC(C)(C)CCCC(C)CC=O` (stereo not given), the compound was classed as inactive in test [8], in [9], in [5], in [7] and in test [4].

Turning to `COC(CC(C)CCCC(C)(C)O)OC` (stereo not given), the compound was classed as inactive in [8], in [6], in [7] and in [4].

On to `C=C(C)C(=O)OCCOC1CC2CC1C1C=CCC21` (stereo not given), for which the outcome in [9], in [2], in test [5], in test [7] and in test [3] was inactive.
